According to PubChem BioAssay (NCATS):
“And” between values parts separate entries of the source, which are not always exact repeats. Identical values can stand only once. Results filed as inconclusive are left out. The source made the active and inactive calls. Unless noted, calls follow the shape of the dose curve; as a rule, active = well fitted curve in the direction sought with a large enough effect; inconclusive = small, poorly fitted or top-dose-only effect, or another doubt; inactive = no such curve, though single readings can be large; an effect the other way counts as inactive or inconclusive.

Columns and labels:
[1] = Cell Viability - BJ (AID 421; calls by dose curve;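 also: potency is read from the fitted curve at half-maximal effect; cells exposed to compound for 40 hours at 37 °C before readout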); details: BJ fibroblast viability, qHTS
In short: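 Cytotoxicity in human BJ foreskin fibroblasts is scored as loss of cellular ATP after a 40-hour exposure, measured by luciferase luminescence. Controls are DMSO and 100 uM tamoxifen.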

[2] = Cell Viability - Jurkat (AID 426;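 active = dose-dependent loss of cell ATP signal giving a full or clear fitted curve, ranked by lower potency value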;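 also: potency is read from the fitted curve at half-maximal effect; cells exposed to compound for 40 hours at 37 °C before ATP read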); details: qHTS
In short: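 qHTS, 1536-well; Jurkat E6-1, 5000 cells/well, complete medium; cpd 40 hr, 37 °C; CellTiter-Glo 20 min RT; luminescence. AC50 by Hill fit.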

[3] = Cell Viability - Hek293 (AID 427;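 active = compounds whose dose-response curve shows a full or clear partial loss of cell viability, called from curve shape rather than a numeric limit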;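 also: potency is read from the fitted curve at half-maximal effect; cells exposed to compound for 40 hours at 37 °C before reading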); details: qHTS
In short: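 qHTS, human embryonic kidney (adenovirus-transformed) cells; 40 hr cpd, 37 °C; CellTiter-Glo ATP luminescence. Norm: DMSO = 0, 100 uM tamoxifen = 100% inhibition. Hill-fit AC50.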

[4] = Cell Viability - SK-N-SH (AID 435; calls by dose curve;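 also: potency is read from the fitted curve at half-maximal effect; compound exposure lasted 40 h at 37 °C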); details: SK-N-SH neuroblastoma cell viability qHTS
In short: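 Cells seeded at 1500 per well and incubated 5 hr at 37 °C. Compound added, then 40 hr at 37 °C. CellTiter-Glo added, 20 min at room temperature, luminescence read.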

[5] = Cellular Toxicity (caspase-3) Jurkat (AID 655); details: Jurkat caspase-3 activation, luminescence; caspase-3 activation: at 92.2 µM (top of the series), DMSO = 0%, tamoxifen = 100%;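 also: cells exposed to compound for 16 h at 37 °C before reading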
In short: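 Caspase 3/7 activation is scored as increased luminescence in Jurkat cells cultured with compound for 16 hours in complete medium. AC50 values come from Hill fits of qHTS concentration-response data normalized to DMSO and 100 uM tamoxifen controls.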

[6] = Cellular Toxicity (caspase-3) SHSY5Y (AID 657); details: SH-SY5Y caspase-3 activation, DMSO zero, 10 µM staurosporine = 100%; series mostly up to 91.7 µM
In short: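 Cells plated and incubated 5 h at 37 °C, dosed over a concentration range, incubated 16 h, then given Caspase-Glo 3/7 reagent for 1 h at room temperature before luminescence reading. Staurosporine (10 uM) defined full stimulation.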

[7] = Cellular Toxicity (caspase-3) BJ (AID 658); details: BJ fibroblasts, luminescence, normalized: DMSO 0%, staurosporine 100%; series mostly up to 91.7 µM
In short: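 Luminescent aminoluciferin-substrate cleavage reports caspase 3/7 activity in normal human BJ fibroblasts after 16 hr compound exposure at 37 °C. Normalized to DMSO (basal) and 10 uM staurosporine (100%); AC50 from Hill fit of concentration-response.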

[8] = Cellular Toxicity (caspase-3) N2a (AID 665); details: N2a cells, luminescence, normalized: DMSO 0%, 10 µM staurosporine 100%; series mostly up to 92.2 µM;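 also: compound exposure lasted 16 h at 37 °C before readout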
In short: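 N2a cells, 1500/well, 5 h settle at 37 °C; cpd 16 h, 37 °C; Caspase-Glo 3/7, 1 h RT; luminescence. Norm: DMSO = 0, 10 uM staurosporine = 100%. AC50, Hill fit.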

[9] = Cellular Toxicity (caspase-3) Renal Proximal Tubule (AID 667); details: renal proximal tubule cells; series mostly up to 91.7 µM;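 also: cells exposed to compound for 16 hours at 37 °C before detection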
In short: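 In qHTS format, rat primary proximal tubule cells seeded at 1000 per well are exposed to compounds for 16 hours at 37 °C. An increase in Caspase-Glo 3/7 luminescence indicates caspase activation.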

[10] = MultiTox-Fluor Cytotoxicity Assay - LYMP1-001 - Dead Cells (AID 946); details: LYMP1-001 lymphoblastoid cells, dead-cell protease fluorescence; series mostly up to 92.2 µM
In short: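 Seed 2500 LYMP1-001 cells/well, incubate 5 hr at 37 C; add compound, 16 hr at 37 C; add MultiTox-Fluor reagent, 60 min RT; read dead-cell fluorescence Ex/Em=485/520. Normalize to DMSO and 15 uM tetraoctylammonium bromide.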

[11] = Cell Viability - LYMP1-002 - Assay at 16 hr (AID 948); details: LYMP1-002 lymphoblastoid cell viability; series mostly up to 92.2 µM;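 also: 0% = DMSO alone and full effect = 92 µM tetraoctylammonium bromide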
In short: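 Acute cytotoxicity is scored as a concentration-dependent fall in intracellular ATP in a human lymphoblastoid line (LYMP1-002) after 16 hr compound exposure at 37 C, measured by luciferase luminescence.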

[12] = MultiTox-Fluor Cytotoxicity Assay - LYMP1-003 - Dead Cells (AID 961); details: LYMP1-003 lymphoblastoid cells, dead-cell protease fluorescence; series mostly up to 92.2 µM; also: nearly all actives have a fitted effect of over 70% in size
In short: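 LYMP1-003 lymphoblastoid, 2500 cells/well, 5 hr settle then 16 hr cpd at 37 C; MultiTox-Fluor reagent 60 min RT; Ex/Em 485/520 dead-cell signal; norm. DMSO = 0%, 15 uM tetraoctylammonium bromide = 100%; Hill AC50.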

[13] = Cell Viability - LYMP1-003 - Assay at 24 hr (AID 963); details: LYMP1-003 lymphoblastoid cell viability; series mostly up to 92.2 µM;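 also: plate controls were DMSO only for no effect and tetraoctylammonium bromide positive control for full effect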
In short: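 Cells seeded at 2500/well, 5 hr at 37 C; compounds added; 24 hr at 37 C; CellTiter-Glo added, 30 min room temperature; luminescence read. Decrease in ATP taken as cytotoxicity, AC50 from Hill modelling.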

[14] = Cell Viability - LYMP2-013 (AID 970); details: LYMP2-013 lymphoblastoid cells viability; series mostly up to 92.2 µM;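 also: cells exposed to compound for 24 h at 37 °C; 0% = DMSO only and full inhibition = tetraoctylammonium bromide control; nearly all actives have a fitted effect of over 55% in size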
In short: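 qHTS; 2500 lymphoblastoid cells/well; 5 hr 37 C settle; cpd 24 hr 37 C; CellTiter-Glo, 30 min RT; luminescence. AC50 = Hill fit.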

[15] = Cell Viability - LYMP2-016 (AID 984); details: LYMP2-016 lymphoblastoid cell viability, qHTS; series mostly up to 92.2 µM;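 also: cells exposed to compound for 24 hours at 37 °C; % is scaled to controls: 0 for no effect and ±100 for the full control effect; nearly all actives have a fitted effect of over 55% in size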
In short: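 Acute toxicity in a Coriell human lymphoblastoid line is scored as loss of intracellular ATP over 24 h of treatment in complete medium. CellTiter-Glo signal is fitted across concentrations with the Hill equation to give AC50.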

[16] = Cell Viability - LYMP1-002 - Assay at 24 hr (AID 993); details: LYMP1-002 lymphoblastoid cells viability; series mostly up to 92.2 µM; also: % is scaled to controls: 0 for no effect and ±100 for the full control effect
In short: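 Cells plated 2500/well, 5 hr 37 C; compounds added, 24 hr 37 C; CellTiter-Glo added, 30 min RT; luminescence read. Tetraoctylammonium bromide positive control. Hill-equation AC50.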

[17] = qHTS Assay for Identification of Small Molecule Inducers of Hypoxia Response (AID 2120; active = well fitted curve in the direction sought with a large enough effect in the signal ratio, with a control signal flat, not every such curve was filed as active; the % refers to the signal ratio; also: 0% is about no effect); details: hypoxia response reporter cells, beta-lactamase ratio readout; series mostly up to 104 µM
In short: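 ME-180 HRE-bla cells plated in Opti-MEM/0.5% dialyzed FBS, rested 4-5 h, then dosed with compound titrations by pin tool. After 17 h at 37 degrees C, CCF4 dye loaded 2.5 h at RT; 460/530 nm ratio gave %Activity and AC50.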

[18] = target: Peroxisome proliferator-activated receptor alpha (Homo sapiens) (UniProt Q07869); experiment: qHTS assay for small molecule agonists of the peroxisome proliferator-activated receptor alpha (PPARalpha) signaling pathway (AID 651778); details: PathHunter PPARalpha complementation, chemiluminescence, 6 h; active compounds read high; also: % of control where 0% means no effect
Sequence of Peroxisome proliferator-activated receptor alpha (Homo sapiens) (Q07869 whole entry, looked up): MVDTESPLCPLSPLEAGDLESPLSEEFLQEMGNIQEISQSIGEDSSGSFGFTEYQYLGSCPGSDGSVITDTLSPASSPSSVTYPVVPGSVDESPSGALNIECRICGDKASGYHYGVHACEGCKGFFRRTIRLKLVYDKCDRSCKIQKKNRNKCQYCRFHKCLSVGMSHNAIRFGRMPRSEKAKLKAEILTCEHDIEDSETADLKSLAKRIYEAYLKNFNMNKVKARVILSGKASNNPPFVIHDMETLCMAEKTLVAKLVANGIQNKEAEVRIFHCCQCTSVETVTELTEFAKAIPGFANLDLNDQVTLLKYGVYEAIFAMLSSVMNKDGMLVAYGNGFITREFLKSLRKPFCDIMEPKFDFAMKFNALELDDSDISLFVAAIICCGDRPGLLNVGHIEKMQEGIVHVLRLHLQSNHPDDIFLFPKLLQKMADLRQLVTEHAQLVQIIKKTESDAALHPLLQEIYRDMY
In short: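 Cells plated at 2,000/well and held overnight at 37 C, 5% CO2, then compound added by pin tool for 6 hr; after PathHunter detection reagent and 60 min at room temperature, chemiluminescence from enzyme complementation was read.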

[19] = qHTS assay for cell viability of HEK293 cells (AID 743288); details: ATP luminescence (CellTiter-Glo), 18 h, active compounds read low; also: % is scaled to controls: 0 for no effect and ±100 for the full control effect; nearly all actives have a fitted effect of over 50% in size
In short: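 The Tox21 protocol used parental HEK293 cells treated for 18 h at 37 C with compounds delivered by pintool; ATP-coupled luminescence after 30 min at room temperature gave viability.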

[20] = qHTS assay for cell viability of the p53RE-bla HCT-116 cell line (AID 743292); details: p53RE-bla HCT-116 viability, ATP luminescence, 16 h; series mostly up to 95 µM; also: % is scaled to controls: 0 for no effect and ±100 for the full control effect; nearly all actives have a fitted effect of over 55% in size
In short: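 Luminescent ATP quantitation (CellTiter-Glo) served as the viability read-out; reagent was added after 16 h compound exposure at 37 C and read after 30 min at room temperature. Cells: p53RE-bla HCT-116, 4,000 per well.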

Clc1cccc(Cl)c1
inactive: Potency [1] > 92 µM | Potency [2] > 92 µM | Potency [3] > 92 µM | Potency [4] > 92 µM | caspase-3 activation [5] -0.0419% | outcome [6] | outcome [7] | outcome [8] | outcome [9] | outcome [10] | outcome [11] | Potency [12] | outcome [13] | Potency [14] | Potency [15] | Potency [16] | Potency [17] | max response [18] -0.108% | max response [19] -11.3% | Potency [20]

Cc1ccc(N)cc1Cl
inactive: Potency [1] > 92 µM | Potency [2] > 92 µM | Potency [3] > 92 µM | Potency [4] > 92 µM | caspase-3 activation [5] 1.16% | outcome [6] | outcome [7] | outcome [8] | outcome [9] | outcome [10] | outcome [11] | Potency [12] | outcome [13] | Potency [14] | Potency [15] | Potency [16] | Potency [17] | max response [18] 3.75% | max response [19] -1.75% | Potency [20]

BrCCc1ccccc1
inactive: Potency [1] > 92 µM | Potency [2] > 92 µM | Potency [3] > 92 µM | Potency [4] > 92 µM | caspase-3 activation [5] 1.89% | outcome [6] | outcome [7] | outcome [8] | outcome [9] | outcome [10] | outcome [11] | Potency [12] | outcome [13] | Potency [14] | Potency [15] | Potency [16] | Potency [17] | max response [18] -3.08% | max response [19] -1.44% | Potency [20]

C=CC(=O)OCC(CC)CCCC (stereo not given)
inactive: Potency [1] > 92 µM | Potency [2] > 92 µM | Potency [3] > 92 µM | Potency [4] > 92 µM | caspase-3 activation [5] -0.0566% | outcome [6] | outcome [7] | outcome [8] | outcome [9] | outcome [10] | outcome [11] | Potency [12] | outcome [13] | Potency [14] | Potency [15] | Potency [16] | Potency [17] | max response [18] 4.79% and 0.332% | max response [19] 1.71% and -12.5% | Potency [20]

CN(C)c1ccccc1
inactive: Potency [1] > 92 µM | Potency [2] > 92 µM | Potency [3] > 92 µM | Potency [4] > 92 µM | caspase-3 activation [5] 0.927% | outcome [6] | outcome [7] | outcome [8] | outcome [9] | outcome [10] | outcome [11] | Potency [12] | outcome [13] | Potency [14] | Potency [15] | Potency [16] | Potency [17] | max response [18] -1.79% | max response [19] 0.461% | Potency [20]

CC(C#N)CCC#N (stereo not given)
inactive: Potency [1] > 92 µM | Potency [2] > 92 µM | Potency [3] > 92 µM | Potency [4] > 92 µM | caspase-3 activation [5] 0.213% | outcome [6] | outcome [7] | outcome [8] | outcome [9] | outcome [10] | outcome [11] | Potency [12] | outcome [13] | Potency [14] | Potency [15] | Potency [16] | Potency [17] | max response [18] -3.28% | max response [19] -7.04% | Potency [20]

c1ccc(C2CO2)cc1 (stereo not given)
inactive: Potency [1] > 92 µM | Potency [2] > 92 µM | Potency [3] > 92 µM | Potency [4] > 92 µM | caspase-3 activation [5] 1.66% | outcome [6] | outcome [7] | outcome [8] | outcome [9] | outcome [10] | outcome [11] | Potency [12] | outcome [13] | Potency [14] | Potency [15] | Potency [16] | Potency [17] | max response [18] 0.189% | max response [19] -9.74% | Potency [20]

Clc1ccccc1
inactive: Potency [1] > 92 µM | Potency [2] > 92 µM | Potency [3] > 92 µM | Potency [4] > 92 µM | caspase-3 activation [5] 1.44% | outcome [6] | outcome [7] | outcome [8] | outcome [9] | outcome [10] | outcome [11] | Potency [12] | outcome [13] | Potency [14] | Potency [15] | Potency [16] | Potency [17] | max response [18] -0.13% | max response [19] 10.9% | Potency [20]

Clc1ccc(C(Cl)(Cl)Cl)cc1Cl
inactive: Potency [1] > 92 µM | Potency [2] > 92 µM | Potency [3] > 92 µM | Potency [4] > 92 µM | caspase-3 activation [5] 0.663% | outcome [6] | outcome [7] | outcome [8] | outcome [9] | outcome [10] | outcome [11] | Potency [12] | outcome [13] | Potency [14] | Potency [15] | Potency [16] | Potency [17] | max response [18] 1.82% | max response [19] 4.98% | Potency [20]

Clc1ccc(Cl)c(Cl)c1
inactive: Potency [1] > 92 µM | Potency [2] > 92 µM | Potency [3] > 92 µM | Potency [4] > 92 µM | caspase-3 activation [5] -0.724% | outcome [6] | outcome [7] | outcome [8] | outcome [9] | outcome [10] | outcome [11] | Potency [12] | outcome [13] | Potency [14] | Potency [15] | Potency [16] | Potency [17] | max response [18] -1.44% and -3.32% | max response [19] 9.56% and -10% | Potency [20]

CCOC(=O)CC(SP(=O)(OC)OC)C(=O)OCC (stereo not given)
inactive: Potency [1] > 92 µM | Potency [2] > 92 µM | Potency [3] > 92 µM | Potency [4] > 92 µM | caspase-3 activation [5] 1.26% | outcome [6] | outcome [7] | outcome [8] | outcome [9] | outcome [10] | outcome [11] | Potency [12] | outcome [13] | Potency [14] | Potency [15] | Potency [16] | Potency [17] | max response [18] -2.03% and -3.38% | max response [19] -12.5% and -3.42% | Potency [20]
